Results taken from article PMC7862700, “An all-to-all approach to the identification of sequence-specific readers for epigenetic DNA modifications on cytosine”.

Assays:
Test in all cases: DAPPL (digital affinity profiling via proximity ligation, sequencing); 10 mM Tris-HCl pH 7.5, 50 mM NaCl, 1 mM DTT, 4% glycerol, room temperature, 30 min; GST-TFs on glutathione beads, 16-mer random dsDNA library, 0.1% formaldehyde crosslink after washing; high values mean tight binding
Settings in all cases: protein: recombinant; tags: N-terminal GST; dsDNA, one strand shown
FLI1 = target: T1, FLI1 (Homo sapiens, UniProt Q01543 1-452)
T1 sequence: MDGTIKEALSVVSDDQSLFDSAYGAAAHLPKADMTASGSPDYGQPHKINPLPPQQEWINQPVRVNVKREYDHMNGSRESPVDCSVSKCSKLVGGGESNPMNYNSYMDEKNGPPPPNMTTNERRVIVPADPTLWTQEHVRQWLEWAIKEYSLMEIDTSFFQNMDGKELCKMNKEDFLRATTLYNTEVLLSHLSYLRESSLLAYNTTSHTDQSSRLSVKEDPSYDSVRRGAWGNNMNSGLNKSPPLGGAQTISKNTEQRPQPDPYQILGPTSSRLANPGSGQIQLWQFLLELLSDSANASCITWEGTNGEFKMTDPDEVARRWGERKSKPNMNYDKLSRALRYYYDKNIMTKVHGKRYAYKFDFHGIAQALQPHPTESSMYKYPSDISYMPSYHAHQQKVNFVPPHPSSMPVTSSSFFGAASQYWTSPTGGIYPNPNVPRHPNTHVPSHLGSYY
Summary of the method: (§1)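 After expression in yeast as GST fusions, human transcription factors were bound to glutathione beads, DNA-barcoded and mixed with a tag-only sample. The pools were incubated with 200 nmole of a 16-mer random double-stranded DNA library in Tris/NaCl/DTT/glycerol buffer (30 min, room temperature), washed and crosslinked with 0.1% formaldehyde. Proximity ligation with BsaI/T4 ligase ran for 1 h at 37 °C, before PCR amplification and sequencing on an Illumina NextSeq500. Binding signal is a hexamer's read frequency for a factor divided by its frequency for the tag-only sample.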

ELK1 = target: T2, ELK1 (Homo sapiens, UniProt P19419 1-428)
T2 sequence: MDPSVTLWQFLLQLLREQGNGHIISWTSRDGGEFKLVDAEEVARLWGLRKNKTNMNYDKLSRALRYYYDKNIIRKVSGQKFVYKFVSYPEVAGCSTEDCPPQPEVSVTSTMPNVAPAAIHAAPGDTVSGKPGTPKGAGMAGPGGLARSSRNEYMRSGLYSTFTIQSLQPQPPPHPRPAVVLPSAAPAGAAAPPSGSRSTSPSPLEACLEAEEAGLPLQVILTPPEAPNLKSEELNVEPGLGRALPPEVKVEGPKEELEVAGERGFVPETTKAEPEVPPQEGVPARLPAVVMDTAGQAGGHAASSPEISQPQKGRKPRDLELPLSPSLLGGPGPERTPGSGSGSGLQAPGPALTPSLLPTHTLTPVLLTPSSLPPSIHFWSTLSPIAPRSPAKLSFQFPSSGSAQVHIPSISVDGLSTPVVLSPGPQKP
Summary of the method: as §1

GABPA = target: T3, GABPA (Homo sapiens, UniProt Q06546 1-454)
T3 sequence: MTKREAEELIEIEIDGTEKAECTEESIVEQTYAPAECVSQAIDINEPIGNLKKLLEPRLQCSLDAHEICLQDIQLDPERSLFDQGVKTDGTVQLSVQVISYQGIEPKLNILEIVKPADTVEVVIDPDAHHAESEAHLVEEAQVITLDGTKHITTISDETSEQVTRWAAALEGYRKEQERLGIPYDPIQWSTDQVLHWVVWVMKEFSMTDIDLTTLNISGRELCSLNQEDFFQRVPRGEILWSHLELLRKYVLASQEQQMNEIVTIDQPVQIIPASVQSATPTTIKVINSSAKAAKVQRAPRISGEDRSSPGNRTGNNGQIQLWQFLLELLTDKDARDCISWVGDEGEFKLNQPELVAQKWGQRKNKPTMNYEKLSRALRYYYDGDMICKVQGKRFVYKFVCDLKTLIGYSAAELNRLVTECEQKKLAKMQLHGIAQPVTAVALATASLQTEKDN
Summary of the method: as §1

ERG = target: T4, ERG (Homo sapiens, UniProt P11308 1-479)
T4 sequence: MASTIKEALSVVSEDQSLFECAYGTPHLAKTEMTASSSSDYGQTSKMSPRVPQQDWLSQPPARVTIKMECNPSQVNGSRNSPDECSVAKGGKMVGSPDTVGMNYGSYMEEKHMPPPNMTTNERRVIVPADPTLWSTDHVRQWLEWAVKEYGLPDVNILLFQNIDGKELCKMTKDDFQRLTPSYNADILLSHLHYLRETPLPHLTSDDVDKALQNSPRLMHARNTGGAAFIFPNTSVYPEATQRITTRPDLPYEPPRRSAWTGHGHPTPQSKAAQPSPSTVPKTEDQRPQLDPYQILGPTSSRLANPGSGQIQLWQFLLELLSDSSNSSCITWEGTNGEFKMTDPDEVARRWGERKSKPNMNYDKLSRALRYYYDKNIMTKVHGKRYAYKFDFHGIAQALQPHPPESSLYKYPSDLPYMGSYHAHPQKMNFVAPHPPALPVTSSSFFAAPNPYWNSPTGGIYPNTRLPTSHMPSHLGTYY
Summary of the method: as §1

ELF1 = ELF1 (Homo sapiens, UniProt P32519 1-619)
ELF1, sequence (P32519 whole entry): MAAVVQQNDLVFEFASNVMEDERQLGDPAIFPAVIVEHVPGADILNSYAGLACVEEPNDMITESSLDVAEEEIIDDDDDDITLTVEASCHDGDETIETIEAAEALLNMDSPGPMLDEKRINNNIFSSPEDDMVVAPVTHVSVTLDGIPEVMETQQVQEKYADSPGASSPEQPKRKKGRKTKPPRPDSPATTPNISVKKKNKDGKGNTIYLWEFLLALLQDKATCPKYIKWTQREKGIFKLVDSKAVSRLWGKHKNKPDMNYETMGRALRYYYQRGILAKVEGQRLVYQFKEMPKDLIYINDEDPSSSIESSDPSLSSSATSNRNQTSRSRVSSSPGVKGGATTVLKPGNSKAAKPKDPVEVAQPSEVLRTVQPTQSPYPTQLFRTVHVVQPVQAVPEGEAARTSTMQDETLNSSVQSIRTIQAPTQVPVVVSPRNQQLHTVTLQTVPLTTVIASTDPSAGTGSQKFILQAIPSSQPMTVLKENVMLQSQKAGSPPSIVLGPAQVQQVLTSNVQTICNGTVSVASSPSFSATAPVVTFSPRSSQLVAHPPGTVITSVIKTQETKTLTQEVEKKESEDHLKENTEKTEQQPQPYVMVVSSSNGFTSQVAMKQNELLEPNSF
Summary of the method: as §1

SPI1 = SPI1 (Homo sapiens, UniProt P17947 1-270)
Summary of the method: as §1

SPIB = SPIB (Homo sapiens, UniProt Q01892 1-262)
SPIB, sequence (Q01892 whole entry): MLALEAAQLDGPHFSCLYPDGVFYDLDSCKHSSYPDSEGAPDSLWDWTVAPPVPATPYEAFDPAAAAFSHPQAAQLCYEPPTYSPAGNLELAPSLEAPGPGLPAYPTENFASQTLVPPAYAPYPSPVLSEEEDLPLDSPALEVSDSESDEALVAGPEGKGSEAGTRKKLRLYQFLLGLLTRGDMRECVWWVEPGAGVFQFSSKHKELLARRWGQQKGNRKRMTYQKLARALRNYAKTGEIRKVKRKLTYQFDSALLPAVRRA
Summary of the method: as §1

ELK3 = target: T5, ELK3 (Homo sapiens, UniProt P41970 1-407)
T5 sequence: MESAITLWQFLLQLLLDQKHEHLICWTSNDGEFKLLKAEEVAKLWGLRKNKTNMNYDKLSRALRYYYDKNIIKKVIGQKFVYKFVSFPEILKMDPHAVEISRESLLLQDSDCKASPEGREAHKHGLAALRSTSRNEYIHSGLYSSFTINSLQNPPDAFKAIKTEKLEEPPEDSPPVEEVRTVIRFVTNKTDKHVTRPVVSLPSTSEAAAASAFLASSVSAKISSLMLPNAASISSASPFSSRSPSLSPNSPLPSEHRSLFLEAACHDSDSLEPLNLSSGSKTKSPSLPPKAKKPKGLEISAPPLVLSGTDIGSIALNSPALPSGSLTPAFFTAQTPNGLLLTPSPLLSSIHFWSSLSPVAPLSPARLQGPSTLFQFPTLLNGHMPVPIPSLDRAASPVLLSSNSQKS
Summary of the method: as §1

FEV = target: T6, FEV (Homo sapiens, UniProt Q99581 1-238)
T6 sequence: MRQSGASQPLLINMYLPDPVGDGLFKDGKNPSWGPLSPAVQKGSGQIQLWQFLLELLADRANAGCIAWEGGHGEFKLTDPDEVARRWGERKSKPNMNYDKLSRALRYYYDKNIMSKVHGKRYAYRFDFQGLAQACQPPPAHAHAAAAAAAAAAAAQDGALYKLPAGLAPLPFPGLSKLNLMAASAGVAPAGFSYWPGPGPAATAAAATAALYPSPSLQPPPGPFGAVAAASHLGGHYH
Summary of the method: as §1

ETV5 = ETV5 (Homo sapiens, UniProt P41161 1-510)
ETV5, sequence (P41161 whole entry): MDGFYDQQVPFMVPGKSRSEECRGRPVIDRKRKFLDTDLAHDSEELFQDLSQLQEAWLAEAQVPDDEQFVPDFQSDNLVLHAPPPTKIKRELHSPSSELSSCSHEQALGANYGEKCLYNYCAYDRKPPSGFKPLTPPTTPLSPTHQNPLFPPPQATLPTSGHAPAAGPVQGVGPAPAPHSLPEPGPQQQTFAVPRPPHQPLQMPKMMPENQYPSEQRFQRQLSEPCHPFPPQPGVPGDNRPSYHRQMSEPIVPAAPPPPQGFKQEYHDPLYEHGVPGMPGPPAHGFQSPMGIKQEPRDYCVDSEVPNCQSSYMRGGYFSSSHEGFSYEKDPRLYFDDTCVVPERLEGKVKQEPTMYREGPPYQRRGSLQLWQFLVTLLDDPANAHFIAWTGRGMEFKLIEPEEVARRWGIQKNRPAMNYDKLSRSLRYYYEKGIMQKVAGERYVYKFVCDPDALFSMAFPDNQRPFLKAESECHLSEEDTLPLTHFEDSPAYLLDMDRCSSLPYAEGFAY
Summary of the method: as §1

SPIC = target: T7, SPIC (Homo sapiens, UniProt Q8N5J4 1-248)
T7 sequence: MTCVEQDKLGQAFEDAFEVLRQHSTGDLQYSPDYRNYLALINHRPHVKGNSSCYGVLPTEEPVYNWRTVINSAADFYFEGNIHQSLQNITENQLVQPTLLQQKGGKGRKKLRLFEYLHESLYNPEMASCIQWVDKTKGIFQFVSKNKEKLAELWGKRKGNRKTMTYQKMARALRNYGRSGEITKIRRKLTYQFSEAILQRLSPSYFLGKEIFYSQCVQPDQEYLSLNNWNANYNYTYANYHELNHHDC
Summary of the method: as §1

ELF4 = ELF4 (Homo sapiens, UniProt Q99607 1-663)
ELF4, sequence (Q99607 whole entry): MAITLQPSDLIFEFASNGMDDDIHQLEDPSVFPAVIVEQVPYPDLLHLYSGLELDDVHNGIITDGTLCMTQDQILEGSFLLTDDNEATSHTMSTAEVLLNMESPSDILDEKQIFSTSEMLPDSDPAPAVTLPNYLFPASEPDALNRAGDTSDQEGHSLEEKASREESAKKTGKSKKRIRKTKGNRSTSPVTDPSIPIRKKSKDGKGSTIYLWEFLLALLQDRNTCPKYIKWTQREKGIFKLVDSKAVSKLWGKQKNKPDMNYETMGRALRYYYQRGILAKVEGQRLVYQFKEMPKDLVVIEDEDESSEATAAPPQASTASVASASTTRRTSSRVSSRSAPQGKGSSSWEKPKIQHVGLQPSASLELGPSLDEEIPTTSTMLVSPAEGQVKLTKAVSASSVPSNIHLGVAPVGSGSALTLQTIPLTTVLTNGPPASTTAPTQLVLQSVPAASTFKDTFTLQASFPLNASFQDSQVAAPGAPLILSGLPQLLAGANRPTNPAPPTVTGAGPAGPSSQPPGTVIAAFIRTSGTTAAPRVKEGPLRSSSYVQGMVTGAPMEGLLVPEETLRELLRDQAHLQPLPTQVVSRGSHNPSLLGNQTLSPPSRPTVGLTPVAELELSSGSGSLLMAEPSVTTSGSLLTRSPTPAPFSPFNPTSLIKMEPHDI
Summary of the method: as §1

ETV1 = ETV1 (Homo sapiens, UniProt P50549 1-477)
ETV1, sequence (P50549 whole entry): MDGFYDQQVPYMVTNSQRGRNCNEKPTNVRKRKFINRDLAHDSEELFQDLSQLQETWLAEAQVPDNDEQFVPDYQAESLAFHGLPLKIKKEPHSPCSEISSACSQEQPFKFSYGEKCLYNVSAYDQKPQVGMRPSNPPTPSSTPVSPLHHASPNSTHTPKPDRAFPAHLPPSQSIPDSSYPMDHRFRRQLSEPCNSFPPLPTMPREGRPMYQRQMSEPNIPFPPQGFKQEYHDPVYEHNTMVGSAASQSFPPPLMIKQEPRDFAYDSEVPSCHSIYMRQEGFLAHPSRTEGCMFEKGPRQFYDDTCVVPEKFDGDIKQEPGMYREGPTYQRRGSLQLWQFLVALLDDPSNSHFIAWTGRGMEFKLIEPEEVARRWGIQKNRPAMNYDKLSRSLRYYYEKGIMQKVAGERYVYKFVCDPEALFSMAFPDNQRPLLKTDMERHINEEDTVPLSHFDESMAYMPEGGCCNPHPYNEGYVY
Summary of the method: as §1

ERF = target: T8, ERF (Homo sapiens, UniProt P50548 1-548)
T8 sequence: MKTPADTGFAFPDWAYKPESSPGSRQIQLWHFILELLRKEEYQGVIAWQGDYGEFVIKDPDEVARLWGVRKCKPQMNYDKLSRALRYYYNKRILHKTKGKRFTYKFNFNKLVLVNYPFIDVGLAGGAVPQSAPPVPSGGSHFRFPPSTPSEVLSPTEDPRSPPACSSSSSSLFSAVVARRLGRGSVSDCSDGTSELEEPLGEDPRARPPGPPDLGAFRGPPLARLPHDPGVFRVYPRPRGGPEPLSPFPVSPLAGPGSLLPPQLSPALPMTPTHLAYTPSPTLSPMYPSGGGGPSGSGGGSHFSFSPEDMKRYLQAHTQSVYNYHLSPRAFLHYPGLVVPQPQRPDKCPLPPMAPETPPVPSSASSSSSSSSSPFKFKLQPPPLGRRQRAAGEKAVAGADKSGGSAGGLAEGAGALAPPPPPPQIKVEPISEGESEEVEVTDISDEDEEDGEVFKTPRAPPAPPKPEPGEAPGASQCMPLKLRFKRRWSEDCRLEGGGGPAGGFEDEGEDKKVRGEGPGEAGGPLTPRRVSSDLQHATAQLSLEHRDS
Summary of the method: as §1

ETV3L = target: T9, ETV3L (Homo sapiens, UniProt Q6ZN32 1-361)
T9 sequence: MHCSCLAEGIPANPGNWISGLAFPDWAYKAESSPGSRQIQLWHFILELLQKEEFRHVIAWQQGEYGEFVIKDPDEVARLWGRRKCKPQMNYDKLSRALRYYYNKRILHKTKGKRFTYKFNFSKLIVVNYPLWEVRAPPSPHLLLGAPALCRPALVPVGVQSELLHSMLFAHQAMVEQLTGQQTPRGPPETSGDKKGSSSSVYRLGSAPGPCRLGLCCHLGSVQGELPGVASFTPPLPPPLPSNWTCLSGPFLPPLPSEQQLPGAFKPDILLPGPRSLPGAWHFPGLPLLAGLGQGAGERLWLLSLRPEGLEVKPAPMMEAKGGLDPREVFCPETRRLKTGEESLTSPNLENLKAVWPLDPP
Summary of the method: as §1

ETS2 = target: T10, ETS2 (Homo sapiens, UniProt P15036 1-469)
T10 sequence: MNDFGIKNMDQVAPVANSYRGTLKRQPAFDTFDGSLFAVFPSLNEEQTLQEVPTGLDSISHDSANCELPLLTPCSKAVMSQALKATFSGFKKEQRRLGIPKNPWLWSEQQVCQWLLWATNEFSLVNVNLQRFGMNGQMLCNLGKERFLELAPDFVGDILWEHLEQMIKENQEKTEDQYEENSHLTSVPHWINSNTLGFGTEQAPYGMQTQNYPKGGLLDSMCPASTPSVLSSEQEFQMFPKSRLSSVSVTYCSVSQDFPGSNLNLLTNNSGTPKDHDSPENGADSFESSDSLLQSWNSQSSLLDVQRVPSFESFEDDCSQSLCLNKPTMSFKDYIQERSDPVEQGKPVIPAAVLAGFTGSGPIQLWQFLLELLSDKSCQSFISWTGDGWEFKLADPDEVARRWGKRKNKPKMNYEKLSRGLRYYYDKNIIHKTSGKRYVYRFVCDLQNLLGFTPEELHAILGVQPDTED
Summary of the method: as §1

ETV3 = target: T11, ETV3 (Homo sapiens, UniProt P41162-2 1-143)
T11 sequence: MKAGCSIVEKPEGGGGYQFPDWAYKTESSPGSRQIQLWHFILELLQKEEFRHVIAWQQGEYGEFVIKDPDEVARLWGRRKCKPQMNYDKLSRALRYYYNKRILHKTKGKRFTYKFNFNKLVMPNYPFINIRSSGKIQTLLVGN
Summary of the method: as §1

ETV6 = ETV6 (Homo sapiens, UniProt P41212 1-452)
ETV6, sequence (P41212 whole entry): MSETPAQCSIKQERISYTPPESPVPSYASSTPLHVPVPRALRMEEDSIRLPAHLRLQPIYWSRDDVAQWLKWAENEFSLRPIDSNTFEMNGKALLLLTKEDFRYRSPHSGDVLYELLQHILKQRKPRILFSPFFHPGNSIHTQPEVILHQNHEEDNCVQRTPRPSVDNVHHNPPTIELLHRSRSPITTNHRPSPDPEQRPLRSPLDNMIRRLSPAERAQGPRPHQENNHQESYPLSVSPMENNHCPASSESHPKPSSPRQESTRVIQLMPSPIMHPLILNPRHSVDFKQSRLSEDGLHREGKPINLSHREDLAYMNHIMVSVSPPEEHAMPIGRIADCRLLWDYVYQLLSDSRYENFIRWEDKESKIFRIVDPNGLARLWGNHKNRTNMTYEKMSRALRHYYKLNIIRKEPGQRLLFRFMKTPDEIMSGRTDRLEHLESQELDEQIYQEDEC
Summary of the method: as §1

CATCGC
binding signal (FLI1): 1.08 fold enrichment (6-mer frequency, TF over GST control)
binding signal (ELK1): 1.13 fold enrichment (6-mer frequency, TF over GST control)
binding signal (GABPA): 1.13 fold enrichment (6-mer frequency, TF over GST control)
binding signal (ERG): 1.06 fold enrichment (6-mer frequency, TF over GST control)
binding signal (ELF1): 1.06 fold enrichment (6-mer frequency, TF over GST control)
binding signal (SPI1): 1.06 fold enrichment (6-mer frequency, TF over GST control)
binding signal (SPIB): 1.1 fold enrichment (6-mer frequency, TF over GST control)
binding signal (ELK3): 1.23 fold enrichment (6-mer frequency, TF over GST control)
binding signal (FEV): 1.07 fold enrichment (6-mer frequency, TF over GST control)
binding signal (ETV5): 1.04 fold enrichment (6-mer frequency, TF over GST control)
binding signal (SPIC): 1.03 fold enrichment (6-mer frequency, TF over GST control)
binding signal (ELF4): 1.13 fold enrichment (6-mer frequency, TF over GST control)
binding signal (ETV1): 1.06 fold enrichment (6-mer frequency, TF over GST control)
binding signal (ERF): 1.06 fold enrichment (6-mer frequency, TF over GST control)
binding signal (ETV3L): 1.21 fold enrichment (6-mer frequency, TF over GST control)
binding signal (ETS2): 1.14 fold enrichment (6-mer frequency, TF over GST control)
binding signal (ETV3): 1.1 fold enrichment (6-mer frequency, TF over GST control)
binding signal (ETV6): 1.02 fold enrichment (6-mer frequency, TF over GST control)
